Active and inactive are the calls of the source.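 The calls were made as follows: active = response changes with concentration, giving a dose-dependent curve as judged by the depositor; inactive = the rest, with no dose-dependent response.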
biological target: Muscarinic acetylcholine receptor M3 (Rattus norvegicus) (UniProt P08483); experiment: rat M3 muscarinic receptor PAM counter-screen, SAR follow-up, selectivity assay for M4 PAM optimization project, CHO-K1 cells, calcium fluorescence, ACh EC20 (AID 623943); conditions: CHO-K1 rM3, calcium fluorescence, PAM mode with ACh EC20; series mostly up to 30 µM

Row | Structure (SMILES) | outcome
1 | Cc1nc2sc(C(=O)NCc3ccncn3)c(N)c2c(C)c1Cl | inactive
2 | Cc1nc2sc(C(=O)NCc3ccccc3)c(N)c2c(C)c1Cl | inactive
3 | Cc1nc2sc(C(=O)NC3CC3)c(N)c2c(C)c1Cl | inactive
4 | Cc1nc2sc(C(=O)NCCc3ccncc3)c(N)c2c(C)c1Cl | inactive
5 | Cc1nc2sc(C(=O)NCc3nccs3)c(N)c2c(C)c1Cl | inactive
6 | Cc1nc2sc(C(=O)NCc3cccnc3)c(N)c2c(C)c1Cl | inactive
7 | Cc1nc2sc(C(=O)NCc3ccc4c(c3)OCO4)c(N)c2c(C)c1Cl | inactive
8 | Cc1nc2sc(C(=O)NCc3ccncc3)c(N)c2c(C)c1Cl | inactive
9 | COc1ccc(C)c2sc(NC(=O)c3ccncc3)nc12 | inactive
10 | Cc1nc2sc(C(=O)NCc3cccc(F)c3F)c(N)c2c(C)c1Cl | inactive

— PubChem BioAssay AID623943 (Vanderbilt Specialized Chemistry Center, 2012)
